Results published in PubChem BioAssay (NCATS).
Results filed as inconclusive are left out. Entries that show only a call come without a potency. The source made the active and inactive calls. The call rests on the fitted dose curve; in most records, active means well fitted cell-killing curve with a large enough effect; inconclusive means small, poorly fitted or top-dose-only effect, or effect the other way; inactive means flat fitted curve, though single readings scatter.

tested on: CASKI; test: Primary qHTS to identify gynecologic anti-cancer compounds using libraries of approved drugs and bioactive compounds (AID 1345084); settings: Gynecologic cancer cell panel viability, ATPlite luminescence, 48 h; series mostly up to 57.5 µM; further: nearly all actives have a fitted effect of over 55% in size
Summary of the method: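 Cell viability after 48 h drug treatment, ATPlite luminescence readout; five doses.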

Row | Compound | Potency
1 | O=S(=O)(NC1CCNCC1)c1cc(S(=O)(=O)c2ccccc2)ccc1C(F)(F)F | inactive
2 | COCC(=O)N1CCc2cc(-c3csc(NC(=O)c4cc(OC)cc(OC)c4)n3)ccc21 | inactive
3 | CC1(C)OC(=O)C(OCC2CC2)=C1c1ccc(S(C)(=O)=O)cc1 | inactive
4 | C[C@]12CCC[C@](C)(C(=O)O)C1CCC13C=C(CO)C(CCC12)C3 (stereo partly specified) | inactive
5 | Cc1coc2c1CC1OC1(C)CCC1OC1(C)C2 (stereo unspecified) | inactive
6 | C/C=C1\[C@H](O[C@@H]2O[C@H](CO)[C@@H](O)[C@H](O)[C@H]2O)OC=C(C(=O)OC)[C@H]1CC(=O)OC | inactive
7 | C=CCc1ccc(O[C@@H]2O[C@H](CO[C@@H]3O[C@H](CO)[C@@H](O)[C@H](O)[C@H]3O)[C@@H](O)[C@H](O)[C@H]2O)c(O)c1 | inactive
8 | C=C1CCC2C(C)(C(=O)O)CC(O)CC2(C)C1CC/C(C)=C/C(=O)O (stereo unspecified) | inactive
9 | O=C(NC[C@H](O)CN1CCc2ccccc2C1)c1cc(NC2COC2)ncn1 | inactive
10 | Nc1ncnc2c1ncn2[C@H]1CCCO1 | inactive
11 | CC1(C)CCCC2(C)C3=C(C(=O)OC3O)C(O)CC12 (stereo unspecified) | inactive
